High-throughput results (PubChem)
MsrA inh: inhibitors of bovine MsrA; purified bovine MsrA, absorbance read-out; inhibition, % at 15.5 µM; 360,000 compounds, 0.75% hits; AID 651718; in the data active = inhibition above about 4.5%;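 also: 0% = vehicle wells with enzyme and 100% = reference inhibitor wells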
MsrA act: activates bovine MsrA enzyme; purified bovine MsrA, absorbance read-out; activation, % at 10.6 µM; 360,000 compounds, 0.3% hits; AID 602163; in the data active = activation above about 7.5%;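 also: 0% = vehicle and 100% = reference activator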
SMARCA2 act: activators of SMARCA2 function; 370,000 compounds, 1% hits; MG213 cells, MMTV-luciferase reporter, dexamethasone, overnight; activation, % at 9.1 µM; AID 652017; in the data active = activation above about 7.8%;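 also: 0% = vehicle wells and 100% = reference activator wells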
KLK7 zymogen act: activators of human kallikrein-7 zymogen; P49862; activation, % at 7 µM; 370,000 compounds, 0.9% hits; purified proKLK7, EDANS-DABCYL substrate fluorescence; 100% is mature enzyme control, 0% vehicle;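 active = activation above the mean of all tested compounds plus 3 SD, computed per campaign excluding outliers beyond control limits, cut at about 13% in these data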
Target sequence (P49862 whole entry, looked up): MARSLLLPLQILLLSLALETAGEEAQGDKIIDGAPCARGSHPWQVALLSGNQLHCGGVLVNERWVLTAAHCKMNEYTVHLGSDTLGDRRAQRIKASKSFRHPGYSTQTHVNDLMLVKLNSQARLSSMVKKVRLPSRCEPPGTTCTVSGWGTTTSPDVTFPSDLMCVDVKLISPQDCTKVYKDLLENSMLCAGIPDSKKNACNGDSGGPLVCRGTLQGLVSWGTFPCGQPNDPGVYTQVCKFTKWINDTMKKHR
SMARCA2 conf: confirmation of SMARCA2 (BRM) function activators; shares compounds with SMARCA2 act; MG213 cells, MMTV-luciferase with dexamethasone, luminescence, overnight; MG213 cells expressing E1A, Rb sequestered; DMSO wells 0%, reference activator 100%; activation, % at 9.1 µM; 3,500 compounds, 30% hits; AID 652260;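 active = activation above its plate's cutoff, the mean activation of tested wells plus 3 SD, cut at about 7.9% in these data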
GAL4-VP16 Luc: counter-screen for SMARCA2 activators: GAL4-VP16 luciferase reporter activation; shares compounds with SMARCA2 act; HEK293 GAL4-VP16 pG5luc reporter, luciferase luminescence; scaled: DMSO wells 0%, SAHA wells 100%; activation, % at 9.1 µM; 3,500 compounds, 41% hits;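 active = activation above the solvent-only control well mean plus 3 SD, averaged across control plates, cut at about 5.2% in these data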
Numbers without * were called inactive. Compounds with a hit are over-represented: about 2.8% of the library has one in this group of screens.

For COc1cc(/C=N/NS(=O)(=O)c2ccc(C)cc2)ccc1OCc1cccc(C(=O)O)c1 the results were MsrA inh 1, MsrA act -2, SMARCA2 act 9.5*, KLK7 zymogen act 0, SMARCA2 conf 6 and GAL4-VP16 Luc 19*.
For CC(=O)N1CCN(C(=O)c2cccc(NS(=O)(=O)c3ccc(Br)cc3)c2)CC1 the results were MsrA inh 0, MsrA act -1, SMARCA2 act -2 and KLK7 zymogen act 0.
For COc1cc(C)ccc1OCCCOc1ccccc1Cl the results were MsrA inh 0, MsrA act -7, SMARCA2 act 9.5*, KLK7 zymogen act 0, SMARCA2 conf 13* and GAL4-VP16 Luc 8.9*.
Cc1cccc(NC(=O)COC(=O)c2ccc(S(=O)(=O)N3CCCC3)cc2)c1 was read as MsrA inh 1, MsrA act 0, SMARCA2 act -3 and KLK7 zymogen act 1.
For CC1(C(=O)OCC(=O)Nc2ccc3ccccc3c2)CC1(Cl)Cl (configuration not stated) the results were MsrA inh -1, MsrA act -13, SMARCA2 act 8.5*, KLK7 zymogen act 0, SMARCA2 conf 6 and GAL4-VP16 Luc 6.3*.
O=C1CC(c2ccccc2)Sc2nc3ccccc3n21 (configuration not stated) was read as MsrA inh 0, MsrA act -1, SMARCA2 act 12*, KLK7 zymogen act 0, SMARCA2 conf 8.8* and GAL4-VP16 Luc 8.6*.
Screening O=C(N/N=C/C=C/c1ccccc1)c1n[nH]c2c1CCC2 returned MsrA inh 2, MsrA act 1, SMARCA2 act 1 and KLK7 zymogen act 0.
`COc1cccc(NC(=O)COc2ccc(Br)c(C)c2)c1` gave MsrA inh -1, MsrA act -1, SMARCA2 act 9.9*, KLK7 zymogen act 1, SMARCA2 conf 7 and GAL4-VP16 Luc 4.
For COCC(=O)Nc1ccc2c(c1)[C@@H]1C[C@H](CC(=O)OC)O[C@H](CO)[C@@H]1O2 the results were MsrA inh -1, MsrA act -1, SMARCA2 act -3 and KLK7 zymogen act 0.
Screening CCc1ccc(-n2c(=O)c3ccccc3n(CC(=O)NCc3ccco3)c2=O)cc1 returned MsrA inh -1, MsrA act -9, SMARCA2 act 8.6*, KLK7 zymogen act 0, SMARCA2 conf -4 and GAL4-VP16 Luc -1.
O=C(Nc1ccccc1Cl)c1cc2ccccc2o/c1=N\O was read as MsrA inh 1, MsrA act -1, SMARCA2 act 11*, KLK7 zymogen act 0, SMARCA2 conf 15* and GAL4-VP16 Luc 16*.
`COc1ccc(C(NC(=O)c2ccco2)c2ccc(OC)c(OC)c2)cc1OC` gave MsrA inh 0, MsrA act -9, SMARCA2 act 9.0*, KLK7 zymogen act 0, SMARCA2 conf -1 and GAL4-VP16 Luc 1.
Screening O=C1C=CC(O)C2(CO)OC12 (configuration not stated) returned MsrA inh -1, MsrA act -4, SMARCA2 act 12*, KLK7 zymogen act 0, SMARCA2 conf -1 and GAL4-VP16 Luc 4.
Cc1cccc(OCCn2c(=O)n(C)c3ccccc32)c1 was read as MsrA inh 0, MsrA act 0, SMARCA2 act 8.9*, KLK7 zymogen act 1, SMARCA2 conf 19* and GAL4-VP16 Luc 12*.
N#C/C(=C\c1c[nH]c2ccccc12)C(=O)NC1CC1 was read as MsrA inh 1, MsrA act -4, SMARCA2 act 10*, KLK7 zymogen act 1, SMARCA2 conf 11* and GAL4-VP16 Luc 11*.
Screening CCc1sc(C(=O)NCc2ccco2)cc1C returned MsrA inh 0, MsrA act -5, SMARCA2 act 11*, KLK7 zymogen act 0, SMARCA2 conf -1 and GAL4-VP16 Luc 1.
Screening CCc1ccc(C(O)c2ncc(-c3ccc(Cl)cc3)[nH]2)cc1 (configuration not stated) returned MsrA inh 0, MsrA act -2, SMARCA2 act 5 and KLK7 zymogen act 0.
For COc1cc(/C=C(/C(=O)O)c2ccc(-c3ccccc3)cc2)cc(OC)c1OC the results were MsrA inh 0, MsrA act -4, SMARCA2 act 0 and KLK7 zymogen act 0.
CN1c2ccc(C#CC3CC3)cc2[C@@H]2[C@@H](CCN2C(=O)C2CCOCC2)[C@H]1CO was read as SMARCA2 act -3 and KLK7 zymogen act 0.
For CCOc1ccc(CCN2C(=O)C(=O)N([C@@H](CC(C)C)CN3CCC[C@H]3CN3C(=O)C(=O)NC[C@@H]3CC(C)C)C[C@@H]2Cc2ccc(O)cc2)cc1 the results were MsrA inh 2, MsrA act -9, SMARCA2 act -6 and KLK7 zymogen act 0.
`O=C(/C=C/c1ccc(S(=O)(=O)N2CCOCC2)cc1)Nc1cc(F)ccc1F` gave MsrA inh 1, MsrA act -5, SMARCA2 act 9.0*, KLK7 zymogen act 0, SMARCA2 conf 5 and GAL4-VP16 Luc 5.
For N#Cc1ccc2c(=O)n(-c3ccccc3)sc2c1 the results were MsrA inh -1, MsrA act 5, SMARCA2 act 4 and KLK7 zymogen act -3.
Screening CCCCCCCCN1C(=O)[C@@H](CC(=O)NCc2cccc(C(F)(F)F)c2)C[C@@]2(C(=O)OC)C1=C[C@H](C1CCCC1)O[C@@H]2C returned MsrA inh 0, SMARCA2 act -1 and KLK7 zymogen act 0.
CC(Sc1nnc(NC2CC2)s1)C(=O)Nc1ccc(N2CCOCC2)cc1 (configuration not stated) was read as MsrA inh 1, MsrA act 1, SMARCA2 act -2 and KLK7 zymogen act 0.
Oc1ccc2ccccc2c1C=Nn1c(-c2n[nH]c3c2CCC3)n[nH]c1=S was read as SMARCA2 act -5 and KLK7 zymogen act 0.
Screening O=C(CCl)NCCCCCCCCCNC(=O)CCl returned MsrA inh 0, MsrA act -4, SMARCA2 act 8.8*, KLK7 zymogen act 1, SMARCA2 conf 7 and GAL4-VP16 Luc -1.
`CN(CCOC(=O)CSc1ccccc1)C1CN(Cc2cn(Cc3ccccc3F)nn2)S(=O)(=O)C1` (configuration not stated) gave SMARCA2 act 0 and KLK7 zymogen act 0.
For O=C(N/N=C/C(Br)=C\c1ccccc1)c1n[nH]c2c1CCC2 the results were MsrA inh 3, MsrA act -4, SMARCA2 act 8.4*, KLK7 zymogen act 1, SMARCA2 conf 11* and GAL4-VP16 Luc 21*.
O=C(/C=C/c1ccc(Br)cc1)c1ccc(NC2=NCCCS2)cc1 was read as MsrA inh 4.8*, MsrA act -4, SMARCA2 act 25*, KLK7 zymogen act -3, SMARCA2 conf 12* and GAL4-VP16 Luc 2.
`CCOc1ccc(CCN2C(=S)N([C@@H](Cc3ccc(O)cc3)CN3CCC[C@@H]3CN3C(=S)NC[C@@H]3Cc3ccc(O)cc3)C[C@@H]2Cc2ccc(O)cc2)cc1` gave MsrA inh -1, MsrA act -3, SMARCA2 act 2 and KLK7 zymogen act -1.
